For twelve molecules, binding signal results are on record in publication PMC12864922, “TDP-43 directly inhibits mRNA accumulation in neurites through modulation of mRNA stability”.

To fix the notation:
B1: ENSMUSG00000029636.401|Wasf3|14:18 (ssRNA)
RNA: GGGAGUUCUACAGUCCGACGAUCGCUUCGAUAUCCGCAUGCUAUUAUAGUGUUCCAACACAAUUGUAGCUGAGUUUCAGAUACGGUAUUUUCUCAUAGUGUAAACUCAGGCAGAUGAAUAGCUGGAGAGUGGGUGGAUGGAUGGGUGAGUAUAUGGGUAGAUAAAUGGAUGAGUGGAUGGGUGGGUUAGGUGGGUAAGUAGCUAGGUGGAUGGGUGGGUGGAUACAUGGAUGAGUGGAUGGGUGGAUUGGUGGGUGAGUGGAUAGGUGAAUGGAUGAUAGGUGGUGGAUGGUUGAGUGGGUGGCUCUUGCGGUCGCACUAGUGUGGAAUUCUCGGGUGUCAAGG
B2: ENSMUSG00000029636.392|Wasf3|68:72 (ssRNA)
RNA: GGGAGUUCUACAGUCCGACGAUCGCUUCGAUAUCCGCAUGCUACAUUUCAUGCUUAUACUUAAUCUACAGAUCGCAAGGUUGUUUUAUAUUAUCCCCUUAUAGUGUUCCAACACAAUUGUAGCUGAGUUUCAGAUACGGUAUUUUCUCAUAGUGUAAACUCAGGCAGAUGAAUAGCUGGAGAGUGGGUGGAUGGAUGGGUGAGUAUAUGGGUAGAUAAAUGGAUGAGUGGAUGGGUGGGUUAGGUGGGUAAGUAGCUAGGUGGAUGGGUGGGUGGAUACAUGGAUGAGUGGAUGGGUGGAUUGCUCUUGCGGUCGCACUAGUGUGGAAUUCUCGGGUGUCAAGG
B3: ENSMUSG00000029636.397|Wasf3 (ssRNA)
RNA: GGGAGUUCUACAGUCCGACGAUCGCUUCGAUAUCCGCAUGCUAGCAAGGUUGUUUUAUAUUAUCCCCUUAUAGUGUUCCAUGUGUAUUGUAGCUGAGUUUCAGAUACGGUAUUUUCUCAUAGUGUAAACUCAGGCAGAUGAAUAGCUGGAGAGUGGGUGGAUGGAUGGGUGAGUAUAUGGGUAGAUAAAUGGAUGAGUGGAUGGGUGGGUUAGGUGGGUAAGUAGCUAGGUGGAUGGGUGGGUGGAUACAUGGAUGAGUGGAUGGGUGGAUUGGUGGGUGAGUGGAUAGGUGAAUGGAUGAUACUCUUGCGGUCGCACUAGUGUGGAAUUCUCGGGUGUCAAGG
B4: ENSMUSG00000029636.411|Wasf3 (ssRNA)
RNA: GGGAGUUCUACAGUCCGACGAUCGCUUCGAUAUCCGCAUGCUAACUCAGGCAGAUGAAUAGCUGGAGAGUGGGUGGAUGGAUGGGUGAGUAUAUGGGUAGAUAAAUGGAUGAGUGGAUGGGUGGGUUAGGUGGGUAAGUAGCUAGGUGGAUGGGUGGGUGGAUACAUGGAUGAGUGGAUGGGUGGAUUGGUGGGUGAGUGGAUAGGUGAAUGGAUGAUAGGUGGUGGAUGGUUGAGUGGGUGGAUUCAUGAUGGAUGGAUGGAUGGAUGGAUGGAUGGAUGGAUGGAUGAGUGGAUGGAUAAUCUCUUGCGGUCGCACUAGUGUGGAAUUCUCGGGUGUCAAGG
B5: ENSMUSG00000029636.408|Wasf3 (ssRNA)
RNA: GGGAGUUCUACAGUCCGACGAUCGCUUCGAUAUCCGCAUGCUAUAUUUUCUCAUAGUGUAAACUCAGGCAGAUGAAUAGCUGGAGAGUGGGUGGAUGGAUGGGUGAGUAUAUGGGUAGAUAAAUGGAUGAGUGGAUGGGUGGGUUAGGUGGGUAAGUAGCUAGGUGGAUGGGUGGGUGGAUACAUGGAUGAGUGGAUGGGUGGAUUGGUGGGUGAGUGGAUAGGUGAAUGGAUGAUAGGUGGUGGAUGGUUGAGUGGGUGGAUUCAUGAUGGAUGGAUGGAUGGAUGGAUGGAUGGAUGGAUGCUCUUGCGGUCGCACUAGUGUGGAAUUCUCGGGUGUCAAGG
B6: ENSMUSG00000029636.395|Wasf3|50:54 (ssRNA)
RNA: GGGAGUUCUACAGUCCGACGAUCGCUUCGAUAUCCGCAUGCUAAAUCUACAGAUCGCAAGGUUGUUUUAUAUUAUCCCCUUAUAGUGUUCCAACACAAUUGUAGCUGAGUUUCAGAUACGGUAUUUUCUCAUAGUGUAAACUCAGGCAGAUGAAUAGCUGGAGAGUGGGUGGAUGGAUGGGUGAGUAUAUGGGUAGAUAAAUGGAUGAGUGGAUGGGUGGGUUAGGUGGGUAAGUAGCUAGGUGGAUGGGUGGGUGGAUACAUGGAUGAGUGGAUGGGUGGAUUGGUGGGUGAGUGGAUAGGUCUCUUGCGGUCGCACUAGUGUGGAAUUCUCGGGUGUCAAGG
B7: ENSMUSG00000029636.410|Wasf3 (ssRNA)
RNA: GGGAGUUCUACAGUCCGACGAUCGCUUCGAUAUCCGCAUGCUAGUGUAAACUCAGGCAGAUGAAUAGCUGGAGAGUGGGUGGAUGGAUGGGUGAGUAUAUGGGUAGAUAAAUGGAUGAGUGGAUGGGUGGGUUAGGUGGGUAAGUAGCUAGGUGGAUGGGUGGGUGGAUACAUGGAUGAGUGGAUGGGUGGAUUGGUGGGUGAGUGGAUAGGUGAAUGGAUGAUAGGUGGUGGAUGGUUGAGUGGGUGGAUUCAUGAUGGAUGGAUGGAUGGAUGGAUGGAUGGAUGGAUGGAUGAGUGGAUGCUCUUGCGGUCGCACUAGUGUGGAAUUCUCGGGUGUCAAGG
B8: ENSMUSG00000029636.416|Wasf3 (ssRNA)
RNA: GGGAGUUCUACAGUCCGACGAUCGCUUCGAUAUCCGCAUGCUAUGGAUGGAUGGGUGAGUAUAUGGGUAGAUAAAUGGAUGAGUGGAUGGGUGGGUUAGGUGGGUAAGUAGCUAGGUGGAUGGGUGGGUGGAUACAUGGAUGAGUGGAUGGGUGGAUUGGUGGGUGAGUGGAUAGGUGAAUGGAUGAUAGGUGGUGGAUGGUUGAGUGGGUGGAUUCAUGAUGGAUGGAUGGAUGGAUGGAUGGAUGGAUGGAUGGAUGAGUGGAUGGAUAAUAGGUUGAUGGGUGGAUAGGUAGAUGAGUGACUCUUGCGGUCGCACUAGUGUGGAAUUCUCGGGUGUCAAGG
B9: ENSMUSG00000029636.407|Wasf3 (ssRNA)
RNA: GGGAGUUCUACAGUCCGACGAUCGCUUCGAUAUCCGCAUGCUAAUACGGUAUUUUCUCAUAGUGUAAACUCAGGCAGAUGAAUAGCUGGAGAGUGGGUGGAUGGAUGGGUGAGUAUAUGGGUAGAUAAAUGGAUGAGUGGAUGGGUGGGUUAGGUGGGUAAGUAGCUAGGUGGAUGGGUGGGUGGAUACAUGGAUGAGUGGAUGGGUGGAUUGGUGGGUGAGUGGAUAGGUGAAUGGAUGAUAGGUGGUGGAUGGUUGAGUGGGUGGAUUCAUGAUGGAUGGAUGGAUGGAUGGAUGGAUGGACUCUUGCGGUCGCACUAGUGUGGAAUUCUCGGGUGUCAAGG
B10: ENSMUSG00000029636.415|Wasf3 (ssRNA)
RNA: GGGAGUUCUACAGUCCGACGAUCGCUUCGAUAUCCGCAUGCUAAGUGGGUGGAUGGAUGGGUGAGUAUAUGGGUAGAUAAAUGGAUGAGUGGAUGGGUGGGUUAGGUGGGUAAGUAGCUAGGUGGAUGGGUGGGUGGAUACAUGGAUGAGUGGAUGGGUGGAUUGGUGGGUGAGUGGAUAGGUGAAUGGAUGAUAGGUGGUGGAUGGUUGAGUGGGUGGAUUCAUGAUGGAUGGAUGGAUGGAUGGAUGGAUGGAUGGAUGGAUGAGUGGAUGGAUAAUAGGUUGAUGGGUGGAUAGGUAGAUCUCUUGCGGUCGCACUAGUGUGGAAUUCUCGGGUGUCAAGG
B11: ENSMUSG00000029636.393|Wasf3|62:66 (ssRNA)
RNA: GGGAGUUCUACAGUCCGACGAUCGCUUCGAUAUCCGCAUGCUAAUGCUUAUACUUAAUCUACAGAUCGCAAGGUUGUUUUAUAUUAUCCCCUUAUAGUGUUCCAACACAAUUGUAGCUGAGUUUCAGAUACGGUAUUUUCUCAUAGUGUAAACUCAGGCAGAUGAAUAGCUGGAGAGUGGGUGGAUGGAUGGGUGAGUAUAUGGGUAGAUAAAUGGAUGAGUGGAUGGGUGGGUUAGGUGGGUAAGUAGCUAGGUGGAUGGGUGGGUGGAUACAUGGAUGAGUGGAUGGGUGGAUUGGUGGGUCUCUUGCGGUCGCACUAGUGUGGAAUUCUCGGGUGUCAAGG
B12: ENSMUSG00000029636.403|Wasf3 (ssRNA)
RNA: GGGAGUUCUACAGUCCGACGAUCGCUUCGAUAUCCGCAUGCUAAUGUGUAUUGUAGCUGAGUUUCAGAUACGGUAUUUUCUCAUAGUGUAAACUCAGGCAGAUGAAUAGCUGGAGAGUGGGUGGAUGGAUGGGUGAGUAUAUGGGUAGAUAAAUGGAUGAGUGGAUGGGUGGGUUAGGUGGGUAAGUAGCUAGGUGGAUGGGUGGGUGGAUACAUGGAUGAGUGGAUGGGUGGAUUGGUGGGUGAGUGGAUAGGUGAAUGGAUGAUAGGUGGUGGAUGGUUGAGUGGGUGGAUUCAUGAUGGACUCUUGCGGUCGCACUAGUGUGGAAUUCUCGGGUGUCAAGG

The full ranking holds about 9,900 sequences; the median of “r (bound/input frequency ratio)” is about 0.7, and the highest 2% start at about 6.5. Only a selection was taken, and the highest values are over-represented in it overall.

Sequence of TDP-43 (Q13148 whole entry): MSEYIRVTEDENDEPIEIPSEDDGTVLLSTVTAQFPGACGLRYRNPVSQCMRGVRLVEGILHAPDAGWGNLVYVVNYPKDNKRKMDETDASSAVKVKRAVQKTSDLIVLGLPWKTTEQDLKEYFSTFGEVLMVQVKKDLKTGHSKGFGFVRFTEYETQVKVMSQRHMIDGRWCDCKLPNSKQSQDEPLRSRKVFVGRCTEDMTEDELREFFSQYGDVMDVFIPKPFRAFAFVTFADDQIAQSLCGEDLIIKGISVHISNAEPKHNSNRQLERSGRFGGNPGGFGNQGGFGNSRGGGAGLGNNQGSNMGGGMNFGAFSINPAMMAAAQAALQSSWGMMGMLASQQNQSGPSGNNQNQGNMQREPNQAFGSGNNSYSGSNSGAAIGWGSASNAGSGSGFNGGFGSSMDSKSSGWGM

For this assay, the target named is TDP-43 (Homo sapiens, UniProt Q13148 1-414). Nature of the assay: RNA Bind-n-Seq with designed 260-mer pool; 25 mM Tris-HCl, 150 mM KCl, 3 mM MgCl2, BSA (printed 500 mg/mL), 20 units/mL SUPERase IN; pH not stated; 500 nM RNA pool, 1 h, 4 C; TDP-43 5, 50, 500 nM; high values mean tight binding. Conditions: protein: recombinant; tags: SBP (GST cleaved off with PreScission; pGEX-GST-SBP). The method in brief:
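Streptavidin beads captured recombinant SBP-tagged TDP-43 at 5, 50 or 500 nM, and the beads were incubated for 1 h at 4 °C with 500 nM of an in vitro-transcribed pool of 260-nt 3′ UTR oligos in 25 mM Tris-HCl, 150 mM KCl, 3 mM MgCl2, BSA and SUPERase IN. After washing, bound RNA was eluted with biotin, reverse transcribed, PCR-amplified and sequenced. Binding is reported as R, the mapped-read-normalized abundance of each oligo in the bound sample divided by its abundance in the input. Two independent protein batches served as duplicates.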
Regarding B1, the binding signal was 4.07 R (bound/input frequency ratio). Consider B2, for which the binding signal was 4.14 R (bound/input frequency ratio). As for B3, the figure is 4.09 R (bound/input frequency ratio); as for B4, 7.25 R (bound/input frequency ratio). With B5 the figure was 20.3 R (bound/input frequency ratio); with B6, 4.72 R (bound/input frequency ratio). As for B7, the figure is 2.97 R (bound/input frequency ratio); as for B8, 6.38 R (bound/input frequency ratio); as for B9, 3.52 R (bound/input frequency ratio). B10: the binding signal is 2.19 R (bound/input frequency ratio). With B11 the figure was 6.94 R (bound/input frequency ratio). For the molecule B12, the binding signal is 15.4 R (bound/input frequency ratio).
